TGFb inhibitor: TGF-b pathway inhibition; Potency, µM (doses to about 46.1 µM), actives largely listed as inhibitors; 410,000 compounds, 1.2% hits; AID 588855; HepG2 CAGA-GFP TGF-b/SMAD3 reporter, GFP fluorescence, 18 h; TGF-beta stimulated, 500 pg/mL final; also: nearly all actives have a fitted effect of over 65% in size
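Per well, imaged GFP fluorescence of HEPG2 CAGA-GFP cells gives the signal; cells get compound, then TGF-beta (500 pg/mL final), 18 h at 37 degrees C; %Activity versus -TGF-beta and +DMSO controls.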
HepG2 viability: counter-screen for TGF-b inhibitors: cytotoxicity in HepG2 cells. HepG2 CAGA-GFP viability, ATP luminescence, 18 h. Potency, µM (highest dose often 46.1 µM), most hits filed as cytotoxic. 410,000 compounds, 0.76% hits. AID 588856
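HepG2 CAGA-GFP cells (1000/well, DMEM with 1% FBS) received compound, then TGF-beta at 500 pg/mL final, and were incubated 18 hours at 37 degrees C. Viability was read by CellTiter-Glo luminescence. Media-only wells were set as complete cell-killing and DMSO as no toxicity.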
ATXN2 expr inh: reduces ATXN2 reporter expression in HEK-293 cells; HEK-293 ATXN2-luciferase reporter, luminescence, 24 h; Potency, µM (doses to about 57 µM), actives largely listed as inhibitors; 360,000 compounds, 0.72% hits; also: nearly all actives have a fitted effect of over 55% in size
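ATXN2-luciferase reporter cells (luciferase flanked by upstream and downstream ATXN2 gene portions) were treated 24 h at 37 °C with compounds at up to 57 uM. SteadyGlo luminescence gave expression; GF-AFC fluorescence gave viability.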
IL-1B inflam inh: inhibitors of inflammasome signaling (IL-1 beta secretion) | THP-1 LPS/ATP IL-1B secretion, AlphaLISA, 16 h; active compounds read low | activity change, % at 57.5 µM | 360,000 compounds, 4.7% hits; in the data active = activity change below about -50%; inconclusive = mostly about -30% to -49%
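Secreted IL-1B measured by AlphaLISA bead assay after 16 h compound exposure of THP-1 cells; compounds (final up to 57.5 uM) added 1 h before LPS (250 ng/mL) and ATP (1.25 mM) stimulation; lower signal means less secretion.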
S2 tox: viability counter-screen for ATXN expression inhibitors. S2 cells (HEK-293 line with an ATXN2-luciferase reporter) viability, CellTiter-Fluor protease fluorescence, 24 h. Potency, µM (doses to about 56.7 µM), actives largely listed as cytotoxic. 400,000 compounds, 0.49% hits. AID 651635; also: nearly all actives have a fitted effect of over 40% in size
Large screens that a line does not name were inactive; ! = not active in a repeat. This is a sample that favours compounds with a hit; in the whole collection about 5.7% have one here. Unless noted, calls follow the shape of the dose curve; as a rule, active = well fitted curve in the direction sought with a large enough effect; inconclusive = small, poorly fitted or top-dose-only effect, or another doubt; inactive = no such curve, though single readings can be large; an effect the other way counts as inactive or inconclusive.

CCc1nc2ccc(C(=O)Nc3ccc(Cl)c(Cl)c3)cn2c1N(C)Cc1ccc(OC)cc1	TGFb inhibitor 11.2µM, ATXN2 expr inh inconclusive, IL-1B inflam inh -61.5 (no result: S2 tox)
OCc1nc2ccccc2n1CCCCOc1ccccc1	none
CC(C)N1CCN(Cc2cccc(-c3ccco3)c2)CC1CCO (stereo unspecified)	S2 tox inconclusive
CN(C)CCCNC(=O)C[C@H]1C[C@H](C(=O)N2CCOCC2)[C@@]2(CCC3CCCC3)c3[nH]c4cc(-c5ccco5)ccc4c3CCN2C1=O	TGFb inhibitor inconclusive, ATXN2 expr inh 25µM (no result: S2 tox)
COc1ccc(C2Nc3ccccc3C(=O)N2c2ccc(F)cc2)cc1COc1ccc(NC(C)=O)cc1 (stereo unspecified)	none (no result: ATXN2 expr inh, IL-1B inflam inh, S2 tox)
Cc1ccc(/C=C2\SC(=S)N(CCCC(=O)Nc3ccc(O)cc3)C2=O)cc1	ATXN2 expr inh 10µM
Cc1cc(Nc2sc(C(=O)c3ccc(F)cc3)c(N)c2C(=O)Nc2ccc(F)cc2)ccc1Cl	TGFb inhibitor inconclusive, ATXN2 expr inh inconclusive, S2 tox inconclusive (no result: IL-1B inflam inh)
Cc1ccc(S(=O)(=O)c2c(N)n(CCCO)c3nc4ccccc4nc23)cc1	none
CCNC(=S)N(CCc1c(C)[nH]c2ccc(Cl)cc12)Cc1cccnc1	IL-1B inflam inh -87.0
O=c1/c(=C\c2ccc(O)cc2)sc2n1C(c1ccccc1)C(c1ccccc1)=NN=2 (stereo unspecified)	IL-1B inflam inh -65.0
O=C(C[C@H]1C[C@H](C(=O)N2CCOCC2)[C@@]2(CCC3CCCC3)c3[nH]c4cc(-c5ccco5)ccc4c3CCN2C1=O)NCc1cccc(C(F)(F)F)c1	TGFb inhibitor inconclusive, IL-1B inflam inh -53, S2 tox inconclusive
O=[N+]([O-])c1ccc(N=NNc2ccccc2)cc1	none
CC(=O)c1ccccc1-c1ccc2c(c1)CC(CNC(=O)Cc1c[nH]c3ccccc13)O2 (stereo unspecified)	none (no result: TGFb inhibitor, HepG2 viability, ATXN2 expr inh, IL-1B inflam inh)
Cc1nc2c(OCc3ccc(F)cc3)cccn2c1N(C)C(=O)CCC1CCCC1	ATXN2 expr inh inconclusive, S2 tox inconclusive
COC(=O)CN1C(=O)S/C(=C/c2ccc(N3CCCCC3)o2)C1=O	S2 tox inconclusive
COc1ccc(C)cc1NC(=O)c1cc2c(s1)-c1ccccc1SC2	none (no result: TGFb inhibitor, ATXN2 expr inh, IL-1B inflam inh, S2 tox)
CCOC(=O)c1[nH]c(C)c(C(=O)NCCc2ccccc2)c1C	none (no result: IL-1B inflam inh)
COc1ccc2cnnc(SCC(=O)Nc3ccccc3)c2c1OC	IL-1B inflam inh -58
CCCCN(C)CCNC(=O)c1ccc(Cn2c(=S)[nH]c3ccc(Br)cc3c2=O)cc1	TGFb inhibitor 11.2µM (no result: ATXN2 expr inh)
COc1ccc(/C=N/NC(=O)c2cccc(NC(C)=O)c2)c(OC)c1	none
O=C(CCS(=O)(=O)c1ccccc1)Nc1nc(-c2ccc(F)cc2)cs1	TGFb inhibitor inconclusive, IL-1B inflam inh -76.6
CCc1ccc2occ(CC(=O)Nc3c(C(=O)Nc4ccc(C)cc4)oc4ccccc34)c2c1	HepG2 viability 15.8µM (no result: IL-1B inflam inh)
O=C(C[n+]1cccc(Br)c1)c1ccc2ccccc2c1	none (no result: ATXN2 expr inh, IL-1B inflam inh, S2 tox)
COc1ccccc1N1CCN(C(=O)C2CCCN(S(=O)(=O)c3ccc4c(c3)CCCN4C(C)=O)C2)CC1 (stereo unspecified)	TGFb inhibitor inconclusive, ATXN2 expr inh 17.8µM!, S2 tox inconclusive
Cc1ccc(S(=O)(=O)CC(=O)N(CCCN(C)C)c2nc3ccc(C)cc3s2)cc1	IL-1B inflam inh -55
CC1CCN(CCCCOc2ccccc2[N+](=O)[O-])CC1	IL-1B inflam inh -61.8
COc1ccc(F)c(CN2CCOc3ccc(CN4CCC(O)(c5cccnc5)CC4)cc3C2)c1	none (no result: TGFb inhibitor, HepG2 viability, ATXN2 expr inh, IL-1B inflam inh)
COc1cccc(CN2CCC(n3cc(C(=O)NC4CCCC4)nn3)CC2)c1O	none (no result: TGFb inhibitor, HepG2 viability, ATXN2 expr inh, IL-1B inflam inh)
CCCNC(=O)c1ccc(-n2c(-c3ccccc3)cc3c2CCCCC3)cc1	none (no result: ATXN2 expr inh, IL-1B inflam inh, S2 tox)
COc1ccc(-c2sc3cc(OC)ccc3c2-c2ccc(OCCN3CCCCC3)cc2)cc1	ATXN2 expr inh 22.4µM, IL-1B inflam inh inconclusive (no result: TGFb inhibitor, HepG2 viability, S2 tox)
COc1ccc(C(CC(=O)Nc2ccc(C)cn2)N2Cc3ccccc3C2=O)cc1OC (stereo unspecified)	none (no result: IL-1B inflam inh)
N#CC(=C(O)COC(=O)CCCNC(=O)c1ccc(Cl)cc1)c1nc2ccccc2[nH]1	ATXN2 expr inh inconclusive, IL-1B inflam inh -97, S2 tox inconclusive
Cc1ccc(N=c2ssnc2Cl)cc1	TGFb inhibitor inconclusive
CC1CCC(C(=O)NC(C(=O)NCCN2CCC(C)CC2)C(C)C)CC1 (stereo unspecified)	none
CCc1nc2ccc(C(=O)Nc3ccc(OC)c(OC)c3)cn2c1N(C)CCC(C)C	TGFb inhibitor 14.1µM, HepG2 viability 20µM, ATXN2 expr inh inconclusive, IL-1B inflam inh inconclusive (no result: S2 tox)
COc1ccc(C2CC(c3ccc4ccccc4c3)=NN2C(=O)CNC2CCCCC2)cc1 (stereo unspecified)	TGFb inhibitor inconclusive, HepG2 viability 13µM, IL-1B inflam inh -51 (no result: ATXN2 expr inh, S2 tox)
CC[C@]12c3[nH]c4ccccc4c3CCN1C(=O)C(CC(=O)NCCN1CCOCC1)C[C@@H]2C(=O)N1CCN(C(=O)c2ccco2)CC1 (stereo partly specified)	none
CCn1c2ccccc2c2nnc(SCC(=O)Nc3c(C)n(C)n(-c4ccccc4)c3=O)nc21	none
COc1ccc(C2CC(c3ccc4ccccc4c3)=NN2C(=O)COC(=O)C2CCC(=O)N2)cc1 (stereo unspecified)	IL-1B inflam inh -69
Cc1cc2c(cc1S(=O)(=O)N(CCO)Cc1ccccc1)OCC(=O)N2	none (no result: ATXN2 expr inh, IL-1B inflam inh, S2 tox)
COc1ccc(/C=C/C(=O)Nc2ccccc2F)cc1S(=O)(=O)N1CCOCC1	IL-1B inflam inh -87.9
COc1ccc(-n2nc3cc(C)c(NC(C)=O)cc3n2)cc1	ATXN2 expr inh 8.9µM
COc1cccc(Cn2c(CNC(=O)C(C)C)nc3cccnc32)c1	none (no result: ATXN2 expr inh, IL-1B inflam inh, S2 tox)
COc1ccc(/C=N/NC(=O)CCn2nc(C)cc2C)cc1	none
CC(=O)c1ccc(NC(=O)C2CCN(S(=O)(=O)c3ccc4c(c3)CCCN4C(=O)C3CCC3)CC2)cc1	none (no result: IL-1B inflam inh)
O=C(NCCS(=O)(=O)N1CCN(c2ccccc2F)CC1)c1ccccc1C(F)(F)F	TGFb inhibitor inconclusive (no result: ATXN2 expr inh, IL-1B inflam inh, S2 tox)
CC(=O)C(Cl)C(=O)Nc1ccccc1 (stereo unspecified)	TGFb inhibitor inconclusive, IL-1B inflam inh -86, S2 tox inconclusive
C[C@]12c3[nH]c4cc(-c5ccco5)ccc4c3CCN1C(=O)[C@@H](CC(=O)NCc1cccc(C(F)(F)F)c1)C[C@@H]2C(=O)N1CCOCC1	TGFb inhibitor inconclusive, IL-1B inflam inh -52.8, S2 tox inconclusive
CC1=C(C(=O)N2CCCCC2)C(c2cccc(Cl)c2)n2c(nc3ccccc32)N1 (stereo unspecified)	none (no result: IL-1B inflam inh)
NCCCC[C@H](NC(=O)[C@@H]1CCCN1C(=O)[C@@H]1CSSC[C@H](N)C(=O)N[C@@H](Cc2ccc(O)cc2)C(=O)N[C@@H](Cc2ccccc2)C(=O)N[C@@H](CCC(N)=O)C(=O)N[C@@H](CC(N)=O)C(=O)N1)C(=O)NCC(N)=O	none (no result: TGFb inhibitor, HepG2 viability, ATXN2 expr inh, IL-1B inflam inh)
COCCn1c(CCC(=O)Nc2ccc(C)c(Cl)c2)nc2cccnc21	none (no result: IL-1B inflam inh)
CCCc1cc(=O)[nH]c(Nc2ccc(C)c(O)c2)n1	none (no result: IL-1B inflam inh)
CCN(Cc1ccccc1)S(=O)(=O)c1ccc(C(=O)Nc2nnc(C3CC3)o2)cc1	ATXN2 expr inh 20µM
